Hit rate of the full screen: of about 290,000 compounds, about 60 (0.02%) were called active. About 1% were inconclusive and are not listed. The rule behind the calls is not given here. Not all results are given here. Measured potencies and affinities stand elsewhere.
Test: West Nile virus antiviral activity, cell-based, CPE readout (AID 1621)
Conditions: West Nile virus-infected cells, at 10 µM, hits give high values

CPE inhibition, inactive:
Cc1ccc(-c2cc(C(=O)NCCCN3CCOCC3)c3ccccc3n2)cc1C 0.07%, CCOc1ccc(-c2cc(C(=O)NCCCN3CCCC3)c3ccccc3n2)cc1 11.7%, O=C(NCc1ccc(F)cc1)C1CCCN(S(=O)(=O)c2ccc(-n3cnnn3)cc2)C1 (stereo not given) 0.7%, CN(C)CCCN1c2ccccc2CCc2ccc(Cl)cc21 -0.38%, CN(C)CCCN1c2ccccc2CCc2ccccc21 -0.69%, COc1ccc(/C=C/C(=O)OCC(=O)NCc2ccco2)c(OC)c1 -0.46%, CCC(C)C(=O)N1CCCC(c2nc(-c3cccs3)no2)C1 (stereo not given) -0.34%, COc1ccccc1OCCn1cc(/C=N/NC(N)=S)c2ccccc21 -0.18%, Cc1cccc(-n2c(SCC(=O)O)nc3sc4c(c3c2=O)CCCC4)c1 0.2%, C[C@@H]1C[C@@H]2OC(=O)[C@]3(C)[C@H]2[C@@H](OC3(C)O)[C@]2(C)C(=O)C=C[C@H]12 (stereo not given in full) 1.25%, CCOC(=O)C1CCN(C(=S)Nc2cc(OC)c(OC)cc2C(=O)OC)CC1 0.82%, Cc1ccccc1CN1C(=O)c2ccccc2S(=O)c2ccc(C(=O)NCCCN3CCOCC3)cc21 (stereo not given) -0.39%, O=C(NCCCN1CCCC1)c1ccc2c(c1)N(Cc1ccccc1F)C(=O)c1ccccc1S2=O (stereo not given) -0.62%, Cc1ccc(-c2csc(N3CCN(c4cc5c(cc4Cl)nc(C)n5CCN4CCCCC4)CC3)n2)cc1 0.49%, O=[N+]([O-])c1ccc(C(O)CSC(=S)N2CCCCC2)cc1 (stereo not given) -0.96%, CCN1CCN(c2ccc(S(=O)(=O)N3CCCCC3)cc2NC(=O)Cc2ccc(OC)cc2)CC1 0.99%, CCN1CCN(c2ccc(S(=O)(=O)N3CCCCC3)cc2NC(=O)Cc2c(F)cccc2Cl)CC1 0.49%, COc1ccc(Cl)cc1C(=O)NCCCSc1ccccc1 -1.17%, COc1ccc(CNC(=O)CCN2C(=O)c3ccncc3C2=O)cc1OC 0.59%, COc1cc(-c2nc(C(=O)NC3CCCCC3)cc3c2[nH]c2ccccc23)cc(OC)c1OC 1.01%, N=c1c(C(=O)NCCN2CCOCC2)cc2c(=O)n3ccccc3nc2n1Cc1ccc(F)cc1 0%, Cc1cccn2c(=O)c3cc(C(=O)NCCN4CCOCC4)c(=N)n(CCN4CCOCC4)c3nc12 -0.04%, CN1C(=O)c2ccc(C(=O)NCc3ccco3)cc2C1=O 1.39%, c1ccc(Sc2ncnc3c2oc2ccccc23)nc1 1.08%, CC(/C=N/n1cnnc1)=C\c1ccccc1 -0.2%, ClC(/C=N/n1cnnc1)=C/c1ccccc1 2.95%, Cc1ccc2nc(Nc3ccccc3)c(C=O)c(=O)n2c1 -0.78%, CCN(CC)C(=O)Nc1c(C)n(C)n(-c2ccccc2)c1=O 0.37%, CCOC(=O)c1c(CN2CCN(C)CC2)n(-c2ccccc2)c2cc(Br)c(O)cc12 0.39%, CCOC(=O)c1c(CN2CCOCC2)n(-c2ccccc2)c2cc(Br)c(O)cc12 1.59%, COc1ccc(CCN(C)C(=O)c2cccc(S(=O)(=O)NCc3ccccc3)c2)cc1OC -1.05%, O=C1N[C@@H](Cc2ccccc2)C(=O)N2[C@@H]1C[C@@]1(Br)c3ccccc3N(S(=O)(=O)c3ccccc3)[C@@H]21 -0.59%, CC(C)c1cc(C(C)C)c(S(=O)(=O)N2c3ccccc3[C@@]3(Br)C[C@H]4C(=O)N[C@@H](Cc5ccccc5)C(=O)N4[C@@H]23)c(C(C)C)c1 2.08%, CCOC(=O)c1c(C)c(C(=O)NCc2cccs2)c(C)n1CC -0.75%, Fc1cccc(Cl)c1Cn1nnc2c(N3CCC4(CC3)OCCO4)ncnc21 0.17%, COc1ccc(C(=O)Oc2ccc3c(c2)OCO3)cc1OC 0.51%, COc1cc2c(O)c3c(c(-c4ccc5c(c4)OCO5)c2cc1OC)C(=O)OC3 12.1%, Cc1nn(Cc2ccccc2Cl)c2sc(C(=O)OC3CCCC3=O)cc12 (stereo not given) -0.34%, O=C(NCC(c1cccnc1)N1CCOCC1)NC1CCCCC1 (stereo not given) 0.45%, CCOC(=O)c1c(-c2ccc(F)cc2)csc1NC(=O)c1c(-c2ccccc2)noc1C -0.66%, COC(=O)c1c(-c2ccc(C)cc2)csc1NC(=O)c1c(-c2ccccc2)noc1C 0.29%, COc1cc(C(=O)N2CCCN(c3nc4cc(C)ccc4cc3C#N)CC2)cc(OC)c1OC 0.84%, COCCCNC(=S)N1CCCN(c2nc3cc(C)ccc3cc2C#N)CC1 -0.77%, COc1cc(-c2csc(NC3CCCCC3)n2)cc(OC)c1OC -0.66%, COc1ccc(/C=C2\SC(=S)N(NS(=O)(=O)c3ccc(C)cc3)C2=O)c(OC)c1 -0.03%, N=C1C(c2nc(-c3ccc(F)cc3)cs2)=C(O)CN1CCCN1CCOCC1 2.36%, O=C(CN1CCOCC1)Nc1nc(-c2ccc(Cl)cc2)cs1 -0.54%, CNc1nc2ccccc2n1CC(=O)c1ccccc1 -1.12%, Cc1cccc(NC(=O)CCN2CCOCC2)c1 0.1%, CCOC(=O)c1sc(=NC(=O)c2cccs2)n(C)c1C 0.29%, CCN(CC)CCNC(=O)c1cc2c(-c3cccc(OC)c3)nn(C)c2s1 10.3%, CCN(CCCNC(=O)c1cc2c(-c3cccc(OC)c3)nn(C)c2s1)Cc1ccccc1 11.5%, Cc1c(C(=O)c2ccc(Cl)c([N+](=O)[O-])c2)c2ccccn2c1CCC#N 0.29%, O=C(CN1C(=O)NC2(CCCCCC2)C1=O)Nc1ccc(S(=O)(=O)N2CCOCC2)cc1 0.5%, CSCCC(N=Cc1c(O)n(-c2ccc(F)cc2)c(=O)[nH]c1=O)C(=O)O (stereo not given) 0.06%, COc1ccc(-c2csc(N(CCCN(C)C)C(=O)c3cccs3)n2)cc1 0.38%, COc1ccc(-c2csc(N(CCCN(C)C)C(=O)c3ccccc3F)n2)cc1 -0.14%, Cc1ccc2nc(-c3ccc(NC(=O)CCN4C(=O)c5ccccc5C4=O)cc3)sc2c1 -0.32%, O=C(COc1ccc([N+](=O)[O-])cc1)N(Cc1ccccc1)Cc1ccccc1 -0.78%, COC(=O)c1c(NC(=O)C(C)(C)C)sc2c1C(C(=O)OC)CC2 (stereo not given) -0.06%, COC(=O)c1c(NC(=O)C(C)C)sc2c1C(C(=O)OC)CC2 (stereo not given) 1.21%, CC1=C(C(=O)N2CCCC(CCC(=O)NCc3ccccc3F)C2)OCCO1 (stereo not given) -0.63%, COc1ccc(C2c3ccc4ccccc4c3Oc3ncn(CCO)c(=N)c32)cc1OC (stereo not given) 57.3%, COc1ccc(C2c3ccc4ccccc4c3Oc3ncn(CCCO)c(=N)c32)cc1 (stereo not given) -1.98%, COc1ccc(C2c3c(ncn(CCCN4CCOCC4)c3=N)Oc3ccc4ccccc4c32)cc1OC (stereo not given) -1.6%, COc1ccc(C2c3c(ncn(CCN4CCOCC4)c3=N)Oc3ccc4ccccc4c32)cc1OC (stereo not given) -1.66%, N=c1c2c(ncn1CCN1CCOCC1)Oc1ccc3ccccc3c1C2c1ccccc1 (stereo not given) 2.66%, COc1ccc(C2c3ccc4ccccc4c3Oc3ncn(CCN4CCOCC4)c(=N)c32)cc1 (stereo not given) -0.91%, Cc1nc2nc(CCc3ccccc3)nn2c(C)c1Cl 0.45%, CN(Cc1ccon1)C(=O)CCc1nnc(Cc2ccc(-c3ccccc3)cc2)o1 -0.95%, Cc1cccc(-n2c(C)cc(C)c(C#N)c2=O)c1 0.53%, O=C(NNc1ccccc1[N+](=O)[O-])Nc1ccc(F)cc1F -0.58%, O=C(CCc1nc2ccccc2s1)OCc1ccccc1F -0.14%, O=c1c2c(-c3cccc([N+](=O)[O-])c3)ccnc2[nH]n1-c1ccccc1 0%, COCCn1c(N)c(N(Cc2ccccc2)C(=O)Cc2c(Cl)cccc2Cl)c(=O)[nH]c1=O -0.15%, COc1cccc(-n2c(SCC(=O)Nc3ccc4c(c3)CCC4)nc3ccccc3c2=O)c1 2.86%, C=CCn1c(SCC(=O)Nc2ccc3c(c2)CCC3)nc2ccccc2c1=O -0.68%, O=C(CSc1nc2ccccc2c(=O)n1-c1ccc(F)cc1)Nc1ccc(N2CCOCC2)cc1 -1.03%, CCCCn1c(SCC(=O)Nc2ccc3c(c2)CCC3)nc2ccccc2c1=O -0.76%, Cc1ccc(-n2c(SCC(=O)Nc3ccc(N4CCOCC4)cc3)nc3ccccc3c2=O)cc1 12.4%, O=C(CSc1nc2ccccc2c(=O)n1-c1ccc(F)cc1)Nc1ccc(C(=O)O)cc1 0.03%, O=C(Nc1ccccc1)C1CC(O)CN1S(=O)(=O)c1ccc([N+](=O)[O-])cc1 (stereo not given) 0.17%, Cc1ccc(-c2oc3ccccc3c(=O)c2OCC(=O)O)cc1 0.23%, COc1cc(NC(=O)COC(=O)CCc2cc(OC)c(OC)c(OC)c2)cc(OC)c1 1.02%, COCCN(CCOC)C(=O)c1cc2sc3ccccc3c2s1 -0.78%, CCCCN(CC)CCNC(=O)c1cc2c(=O)n(CC)c3ccccc3c2s1 -1.08%, CCN(CC)C(=O)c1cc2sc3ccccc3c2s1 -0.37%, CN(C)CCCNC(=O)c1ccccn1 0.08%, COCCNC(=O)c1cc2sc3ccccc3c2s1 -0.09%, CCN(CC)CCCNC(=O)c1cc2c(=O)n(CC)c3ccccc3c2s1 1.54%

Source: PubChem BioAssay AID1621 (Southern Research Specialized Biocontainment Screening …, 2009)
